# PubChem BioAssay AID652217 (Sanford-Burnham Center for Chemical Genomics, 2013)
# Among all 1,800 compounds or so, about 240 (13%) were called active. A selection follows. Unmarked numbers belong to inactive results. Cut-off read from the data, not from the text of the source: active = inhibition above about 40%; inactive = the rest.
# Target: NEDD8-conjugating enzyme Ubc12 (Homo sapiens) + NEDD8-activating enzyme E1 regulatory subunit (Homo sapiens) (UniProt P61081+Q13564)
# Experiment: blockade of NEDD8 conjugation to cullin – biochemical, TR-FRET, single concentration, confirmation (AID 652217);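 note: neddylation substrate is the cullin 1 ring ligase complex with SKP2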
# Conditions: TR-FRET cullin neddylation biochemical assay; at 25 µM; hits give high values
# Chain of NEDD8-conjugating enzyme Ubc12 (Homo sapiens) + NEDD8-activating enzyme E1 regulatory subunit (Homo sapiens) (P61081 whole entry, looked up): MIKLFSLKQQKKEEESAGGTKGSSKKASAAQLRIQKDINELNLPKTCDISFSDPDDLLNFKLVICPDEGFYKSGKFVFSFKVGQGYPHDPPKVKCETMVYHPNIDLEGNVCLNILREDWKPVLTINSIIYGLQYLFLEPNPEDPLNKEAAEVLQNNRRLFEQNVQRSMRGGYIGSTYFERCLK
# Chain of NEDD8-conjugating enzyme Ubc12 (Homo sapiens) + NEDD8-activating enzyme E1 regulatory subunit (Homo sapiens) (Q13564 whole entry, looked up): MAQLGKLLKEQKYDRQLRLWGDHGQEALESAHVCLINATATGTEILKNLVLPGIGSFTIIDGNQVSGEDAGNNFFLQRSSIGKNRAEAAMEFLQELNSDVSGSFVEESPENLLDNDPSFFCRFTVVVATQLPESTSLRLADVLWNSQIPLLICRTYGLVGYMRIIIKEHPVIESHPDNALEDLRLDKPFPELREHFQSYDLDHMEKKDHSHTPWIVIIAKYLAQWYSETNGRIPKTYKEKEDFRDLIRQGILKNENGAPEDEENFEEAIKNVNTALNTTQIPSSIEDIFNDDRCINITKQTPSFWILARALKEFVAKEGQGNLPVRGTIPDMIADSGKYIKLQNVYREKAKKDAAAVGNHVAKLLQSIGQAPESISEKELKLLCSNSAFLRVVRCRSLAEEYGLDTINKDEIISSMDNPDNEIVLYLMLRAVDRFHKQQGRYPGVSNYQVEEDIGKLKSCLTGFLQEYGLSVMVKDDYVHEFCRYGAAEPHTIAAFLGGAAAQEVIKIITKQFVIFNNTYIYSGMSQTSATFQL
row,SMILES,inhibition
1,O=C(/C=C/c1cn(-c2ccccc2)nc1-c1ccc2c(c1)OCCO2)NCCCN1CCOCC1,33.2%
2,CCOc1ccc2[nH]c(C(=O)N/N=C/c3cccc(OC)c3OC)cc2c1,44.6% (active)
3,COc1ccc(Br)cc1/C=N/Nc1ccc(Cl)c(C(=O)O)c1,37.5%
4,CCOC(=O)c1cnc2nc(SCc3ccccc3Cl)[nH]n2c1=O,20%
5,O=C(COc1ccccc1Cl)N1N=C(c2cccs2)CC1c1ccco1 (stereo not given),37.1%
6,CCOCCCNC(=O)C(NC(=O)c1ccccc1O)c1ccccc1 (stereo not given),39.4%
7,COc1cccc(Cn2cc(/C=N/NC(=O)c3cc(O)cc(O)c3)c3ccccc32)c1,41.7% (active)
8,Cc1ccc2occ(/C=N/NC(=O)c3ccccc3C)c(=O)c2c1,24%
9,O=C(O)c1ccc2c(=O)n3c(nc2c1)/C(=C/c1ccc(OC(F)F)cc1OC(F)F)CC3,43.2% (active)
10,COc1ccc2[nH]c(C(=O)N/N=C/c3cc(OC)c(OC)c(OC)c3)cc2c1,49.6% (active)
11,O=C(c1ccc(Cl)cc1)N1N=C(c2ccccn2)CC1(O)C(F)(F)F (stereo not given),1.98%
12,CCOc1cc(C(=O)Nc2c(C)ccc3nsnc23)cc(OCC)c1OCC,27.9%
13,CCN(/N=C/c1ccc(N(C)C)cc1)c1nc2ccccc2[nH]1,42.9% (active)
14,CN(C)c1ccc(/C=N/Nc2cc(N3CCOCC3)nc(N3CCOCC3)n2)cc1,14.8%
15,Cc1nc2sc(C(=O)c3ccccc3)c(N)c2c2c1CCCC2,30.6%
16,Nc1nnnn1CC(=O)N/N=C/c1ccc(-c2cccc(Cl)c2)o1,22.7%
17,O=C1c2cccc3cccc(c23)N1CN1CCN(c2ccccn2)CC1,28.8%
18,O=C(N/N=C/c1ccccc1O)C1CCCC1,38.7%
19,Cc1ccc2cc(C#N)c(NCCNC(=S)NCCCN3CCOCC3)nc2c1,33.7%
20,O=C1NC(c2ccncc2)Nc2sc3c(c21)CCCC3 (stereo not given),39.4%

row,SMILES,inhibition
1,CN(C)c1ccnc2sc(C(=O)c3ccccc3)c(N)c12,33.9%
2,Cc1ccc(-n2ncc3c(Nc4cccc(C(=O)O)c4)ncnc32)cc1,35.6%
3,CC(=O)c1ccc(Nc2nc(C(N)c3ccccc3)cs2)cc1 (stereo not given),32.9%
4,COC(=O)C1=CN(C)C=C(C(=O)OC)C1c1ccc(Cl)cc1Cl,20%
5,CC(=O)NNC(=O)c1csc(Cc2c(Cl)sc3ccc(Cl)cc23)n1,-2.26%
6,COc1cccc(C2CC(c3cccs3)=NN2C(=O)CSC2=NCCS2)c1OC (stereo not given),-80.4%
7,Cc1noc(C)c1C(=O)OCC(=O)/C=C1\N(C)c2ccccc2C1(C)C,22.3%
8,COCCCNc1nc2ccccc2nc1NS(=O)(=O)c1ccc(F)cc1,29%
9,COc1cc2ccccc2cc1C(=O)Nc1ccncc1,39.2%
10,CCOc1cc(/C=N/Nc2cc(C)nc3ccc(C)cc23)ccc1O,40.1% (active)
11,NNC(=O)c1oc2nc(-c3ccccc3)cc(-c3ccco3)c2c1N,14.3%
12,CCN(CC)c1ccc(/C=N/NC(=O)CNC(=O)c2cccs2)cc1,54.1% (active)
13,CCOc1ccc2nc(NCCNC(=O)C(C)(C)C)c(C)cc2c1,34.1%
14,COc1cccc(/C=C/C(=O)OCC(=O)N2CCCc3ccccc32)c1,38.8%
15,COc1ccc(N(CC(=O)N/N=C/c2cccc3c2OCCO3)S(=O)(=O)c2ccc(NC(C)=O)cc2)cc1,42.7% (active)
16,COc1ccc2oc(C(=O)NCC(Cc3ccccc3)N(C)C)c(C)c2c1 (stereo not given),39.6%
17,CC(=O)Nc1cc(-c2ccc(N3CCN(C)CC3)cc2)cn2c(-c3ccc(F)cc3)cnc12,45.5% (active)
18,COC(=O)C1=CN(Cc2ccc(OC)cc2)C=C(C(=O)OC)C1c1ccc(O)c(OC)c1,33%
19,CC(C(=O)NC1CCCCC1)N1C(=O)c2cccc3cccc1c23 (stereo not given),39.8%
20,O=c1cc(CN2CCCCCCC2)c2c(ccc3ccccc32)o1,14.7%

row,SMILES,inhibition
1,Cc1noc(C)c1COc1ccc2ccc(=O)oc2c1,33.5%
2,c1ccc(-c2[nH]ncc2-c2nc3ccccc3[nH]2)cc1,34.5%
3,CC(=O)Oc1c(C(=O)c2nnc(C)o2)c(=O)n(Cc2ccccc2)c2ccccc12,38.8%
4,COc1ccc(C2c3[nH]c4ccccc4c3CCN2CCCn2cccn2)cc1C (stereo not given),29.8%
5,CCOc1ccc2[nH]c(=O)c(CN(Cc3nnnn3CCc3ccccc3)CC3CCCO3)cc2c1 (stereo not given),12.7%
6,CCOc1ccc2[nH]c(=O)c(CN(Cc3nnnn3Cc3ccccc3)CC3CCCO3)cc2c1 (stereo not given),15.2%
7,C=CCn1c(COc2cccc3cccnc23)nnc1SCC(=O)OC,36.7%
8,CC(=O)Nc1nc(C)c(-c2csc(Nc3ccc(S(N)(=O)=O)cc3)n2)s1,79.2% (active)
9,CCN(CC)c1ccc(/C=N/Nc2nc(C)cc(=O)[nH]2)cc1,28.2%
10,Cc1ccc(C)c(NC(=O)NNC(=O)c2ccc3ccccc3c2O)c1,30.6%
11,O=C(NNC(=S)NC1CC2CCC1C2)c1ccc(Cl)cc1 (stereo not given),7.17%
12,COc1cccc(C2c3[nH]c4ccccc4c3CCN2Cc2cccc(C)n2)c1 (stereo not given),26.3%
13,O=c1c2c(nc3cc(-c4cccc(Cl)c4)[nH]n13)CCCC2,-10.4%
14,O=C(Cn1cc(/C=N/NC(=O)c2cccc(C(F)(F)F)c2)c2ccccc21)Nc1ccc(F)cc1,20.1%
15,COc1cc2cc(C(=O)N/N=C/c3cccc(OC)c3OC)[nH]c2cc1OC,41.9% (active)
16,C=CCNC(=O)c1ccc2c3n(nc2c1)-c1ccc(C)cc1CO3,47.4% (active)
17,CS(=O)(=O)c1ccc2nc(NC(=O)c3ccc(Cl)nc3)sc2c1,66% (active)
18,C[C@H](O)[C@@H]1C(=O)N2CCc3c([nH]c4ccccc34)[C@@H]2C[C@@H]1N(C)C(=O)Nc1ccc(F)cc1,14.4%
19,CCN1CCCC1CNc1ncnc2c1[nH]c1ccc(F)cc12 (stereo not given),31%
20,N#Cc1ccc(/C=C2\CCn3c2nc2cc(C(=O)O)ccc2c3=O)cc1,54.8% (active)
